From PubChem BioAssay (Tox21) come the findings set out here.

Molecules are shown by their SMILES. Results filed as inconclusive are left out. Where a call stands in place of a potency, no number is given. A number with no mark means an inactive call. The source made the active and inactive calls. The call rests on the fitted dose curve; in most records, active means well fitted activation curve with a large enough effect in the repeat runs; inconclusive means weak or mixed curves; inactive means flat fitted curve, though single readings scatter.
Potency means the concentration at half of the fitted maximal effect.

This assay in a line: A CellTox Green Cytotoxicity Assay to monitor cytotoxicity in HepG2 cells - 32 hour (AID 1224883). Further: nearly all actives have a fitted effect of over 50% in size. To be noted: CellTox Green fluorescence; series mostly up to 76.8 µM. From the text: National Center for Advancing Translational Sciences [NCATS]
NIH Chemical Genomics Center [NCGC]
U.S. Environmental Protection Agency [EPA]
National Institutes of Environmental Health Sciences [NIEHS]
National Toxicology Program [NTP]
Cell-based models are critical for drug discovery. Determining the natural cytotoxic effects resulting from test compounds is an essential research activity. A CellTox Green Cytotoxicity Assay to monitor cytotoxicity in real time of continues cell culture during 40 hours of the compound treatment was used to screen Tox21 10K library compounds in HepG2 cells. CellTox Green Cytotoxicity Assay is a nonlytic, homogeneous, biofluorescent method to measure cytotoxicity in cell culture after experimental manipulation. The assay system uses a proprietary asymmetric cyanine dye that is excluded from viable cells but preferentially stains the dead cell's DNA. […] Viable cells produce no appreciable increases in fluorescence. Therefore, the fluorescence signal produced by the binding interaction with dead cell DNA is proportional to cytotoxicity.
The mixture of HepG2 cell suspension and reagents were dispensed at 600cells/6 ul/well in 1536-well tissue culture treated black solid bottom plates using a Multidrop dispenser. After the assay plates were incubated at a 37 C/5% CO2 incubator for 5 hours, 23 nL of compounds dissolved in DMSO, positive and negative controls was transferred to the assay plate by a pintool work station. The plates were incubated at 37 C for 40 hours. The fluorescence intensity were measured at 0h, 8h, 16h, 24h, 32h and 40h time points using ViewLux plate reader during compound treatment.
With `CCCN(CC1CC1)c1c([N+](=O)[O-])cc(C(F)(F)F)cc1[N+](=O)[O-]`, the Potency entry is “inactive”. Turning to `C[C@@H]1CC[C@H]2[C@@H](C)C(=O)O[C@@H]3O[C@@]4(C)CC[C@@H]1[C@]32OO4`, the Potency result is “inactive”. With `Nc1nc(N)nc(N)n1`, the Potency result was “inactive”. Same read-out and setting: the value for `COC(C)(C)CCC[C@H](C)C/C=C/C(C)=C/C(=O)OC(C)C` was “inactive”; that for `CCBr` was “inactive”; that for `CCOP(=S)(Oc1ccc([N+](=O)[O-])cc1)c1ccccc1` (stereo not given) was “inactive”. On the same count and under the same terms, then `CCCCN=C=O`, with “inactive”; and `BrCC(Br)C1CCC(Br)C(Br)C1` (stereo not given), with “inactive”. Turning to `c1ccc(CN2CCNCC2)cc1`, the Potency entry is “inactive”. On to `CCOP(O)OCC`, for which the Potency result was “inactive”.

`C=CC(=O)OC(C)(C)C`: the Potency entry was “inactive”. As for `O=C1C(=O)c2cccc3cccc1c23`, the Potency result was “inactive”.

`Clc1cc(Cl)c(Cl)c(Cl)c1`: the Potency result is “inactive”. Still for that read-out and setting: the value for `CCOC(=O)C(Cl)C(C)=O` (stereo not given) was 24.8 µM (active); that for `CC(c1ccc(O)cc1)(c1ccc(O)cc1)c1ccc(O)cc1` was “inactive”. Take `Clc1cccc(SC2CCNCC2)n1`: the Potency result was “inactive”. In the case of `CC(C)O.CC(C)O.OCCN(CCO)CCO.OCCN(CCO)CCO.[Ti]`, the Potency result was “inactive”. Still for that read-out and setting: the value for `O=C(CBr)OCc1ccccc1` was “inactive”. As to `O=Cc1ccc(Cl)cc1Cl`, the Potency result was “inactive”. Take `CO[C@@H]1[C@H](OC(=O)NC(=O)CCl)CC[C@]2(CO2)[C@H]1[C@@]1(C)O[C@@H]1CC=C(C)C`: the cytotoxicity increase was -1.39% [at 15.8 µM].

For `O=S1(=O)OC(c2cc(Br)c(O)c(Br)c2)(c2cc(Br)c(O)c(Br)c2)c2ccccc21`, the Potency entry is “inactive”. Turning to `O=C1CN=C(c2ccccc2)c2cc(Cl)ccc2N1CC1CC1`, the Potency entry was “inactive”.

For the molecule `O=C(C(Cl)(Cl)Cl)C(Cl)(Cl)Cl`, the Potency result was “inactive”. Regarding `Cn1cc[n+](C)c1` (tested in a mixture with another compound), the Potency entry was “inactive”. The same measure, in the same setting: then `ClCCCCBr`, with “inactive”; and `CC1(C)CCC(Cc2ccc(Cl)cc2)C1(O)Cn1cncn1` (stereo not given), with 54.9 µM (active); and `CC(C)N(C(=O)COc1nnc(C(F)(F)F)s1)c1ccc(F)cc1`, with “inactive”. Still for that read-out and setting: then `N#CCc1ccccc1`, with “inactive”; and `COC(N)=O`, with “inactive”.

In the case of `CC(C)N(CCC(C(N)=O)(c1ccccc1)c1ccccn1)C(C)C` (stereo not given), the Potency result is “inactive”. With `C/C=C/C=O`, the Potency entry is “inactive”. On the same count and under the same terms, then `CCCCN(N=O)C(=N)N[N+](=O)[O-]`, with “inactive”; and `Cc1ccccc1C(=O)Nc1cccc(OC(C)C)c1`, with “inactive”; and `CC1C(=O)C[C@]2(C(C)C)C[C@H]12` (stereo not given in full), with “inactive”.

Regarding `CCC(C)(NC(=O)c1cc(Cl)c(C)c(Cl)c1)C(=O)CCl` (stereo not given), the Potency was 49.3 µM (active). Same read-out and setting: then `ClCc1ccccc1`, with “inactive”; and `O=C(Nc1ccccc1)Nc1cnns1`, with “inactive”; and `CN1C[C@H](CNC(=O)OCc2ccccc2)C[C@@H]2c3cccc4c3c(cn4C)C[C@H]21`, with 26.8 µM (active). Still for that read-out and setting: the value for `CC(C)(C)C(O)C(Oc1ccc(Cl)cc1)n1cncn1` (stereo not given) was 43.6 µM (active). Same read-out and setting: the value for `Clc1cccc2ccccc12` was “inactive”.
